Most compounds without a hit are left out; they make up all but 2.2% or so of the library.
EBV LMP1 NFkB: Epstein-Barr LMP1 NF-kappaB reporter inhibition; LMP1-induced NF-kappaB luciferase reporter cells, luminescence; inhibition, % at 12.5 µM; actives 0.69% (n = 350,000); AID 504558; in the data active = inhibition above about 41%; inconclusive = no clear call, values can overlap the other calls
PAX8 reporter: lowers PAX8-driven luciferase in RMG-I cells; actives 1.2% (n = 360,000); inhibition, % at 12.6 µM; RMG-I TPO-luciferase reporter, SteadyGlo, 24 h;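 active = mean replicate inhibition at least 60% with every replicate also reaching 60%; inconclusive = only one of the two criteria is met; inactive = mean below 60% and not all replicates reaching 60%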;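 note: luciferase light reporting Pax8 driven TPO promoter activity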
Shn3 inh set2: reduces Shn3 3'UTR luciferase signal in osteoblasts. actives 0.52% (n = 360,000). Clone20 osteoblast Shn3 3'UTR firefly luciferase, 24 h. inhibition, % at 12.5 µM;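 active = mean inhibition of at least 75% with every replicate also reaching 75%; inconclusive = mean inhibition at least 75% but some replicate below; inactive = mean inhibition below 75%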
MITF TRPM1 inh: MITF TRPM1 promoter inhibition in SK-MEL-5 cells | AID 488899 | inhibition, % at 12.5 µM | SK-MEL-5 TRPM1 promoter luciferase, 24 h | actives 0.83% (n = 330,000);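 active = mean inhibition across replicates of 60% or more, whatever share of single replicates reaches that level; inconclusive = some that reach 60%, reason not given; inactive = mean inhibition across replicates below 60%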
LGR2 antag: blocks bursicon-induced cAMP signaling via Drosophila LGR2 | actives 0.35% (n = 380,000) | inhibition, % at 9.99 µM | HEK293 LGR2, CRE-luciferase, bursicon-stimulated, 4 h | AID 720647;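 active = drop in luminescence signal, shown as inhibition above about 50% in the replicate tests, limit read from the data, passing the limit was not always enough; inconclusive = probably only some replicates passing the limit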;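 note: agonist challenge used bursicon conditioned medium at about half maximal strength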
EWS-Fli inh: inhibitors of EWS/Fli oncoprotein transcriptional activity | A673 NR0B1-luciferase reporter, viability-normalised | inhibition, % at 12.6 µM | actives 0.67% (n = 350,000);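 active = mean inhibition of at least 50% after viability correction, with every replicate also passing that limit; inconclusive = mean reaches 50% but only one of two replicates passes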;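 note: firefly luciferase signal divided by Alamar Blue viability fluorescence both relative to DMSO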
Each line names hits and unclear results; the compound was inactive in the other large screens; ! = not confirmed by another sample.

CC(C)CC#Cc1cnc2c(c1)C(=O)N([C@H](C)CO)C[C@H](C)[C@H](CN(C)S(=O)(=O)c1cn(C)cn1)O2	none (no result: EBV LMP1 NFkB, Shn3 inh set2, MITF TRPM1 inh)
C[C@@H]1CN([C@@H](C)CO)C(=O)c2cc(NS(=O)(=O)c3ccc(F)cc3)ccc2O[C@@H]1CN(C)Cc1ccc(C(F)(F)F)cc1	PAX8 reporter 107, EWS-Fli inh 75 (no result: EBV LMP1 NFkB, Shn3 inh set2, MITF TRPM1 inh)
O=C1C(Cl)=C(NCCc2ccccc2)C(=O)c2ccccc21	MITF TRPM1 inh inconclusive
CN(C)CCCN(C(=O)c1ccc(S(=O)(=O)N2CCc3ccccc32)cc1)c1nc2ccc(F)cc2s1	none
C[C@H]1CCCCO[C@@H](CN(C)Cc2ccccc2)[C@@H](C)CN([C@@H](C)CO)C(=O)c2cc(NC(=O)Nc3ccc(C(F)(F)F)cc3)ccc2O1	PAX8 reporter 108 (no result: EBV LMP1 NFkB, Shn3 inh set2, MITF TRPM1 inh)
CC(C)CCNC(=O)C1CCN(S(=O)(=O)c2ccc3c(c2)CC(C)N3C(=O)C2CC2)CC1 (configuration not stated)	EBV LMP1 NFkB 54 (no result: EWS-Fli inh)
CN(C(=O)Nc1ccccc1)C1CCS(=O)(=O)C1 (configuration not stated)	none (no result: PAX8 reporter, LGR2 antag, EWS-Fli inh)
Cc1ccccc1OCC(=O)NCC(=O)N/N=C/c1ccc(Br)o1	none (no result: EWS-Fli inh)
O=[N+]([O-])c1ccc(O)c(/C=N/Nc2ncnc3c2cnn3-c2ccccc2)c1	EBV LMP1 NFkB 47, Shn3 inh set2 92
CN1CCN(C(=O)C[C@H]2CC[C@@H]3[C@@H](COc4ccc(NC(=O)C5CCCC5)cc4C(=O)N3C)O2)CC1	none (no result: EBV LMP1 NFkB, Shn3 inh set2, MITF TRPM1 inh)
O=C(CCCOc1ccccc1)N1CCN(c2ccccc2)CC1	EBV LMP1 NFkB 86 (no result: PAX8 reporter, EWS-Fli inh)
Cc1ccc(S(=O)(=O)Nc2ccc3c(c2)C(=O)N([C@H](C)CO)C[C@H](C)[C@H](CN(C)C(=O)Nc2c(C)noc2C)O3)cc1	none (no result: EBV LMP1 NFkB, Shn3 inh set2, MITF TRPM1 inh)
C[C@@H]1CN([C@@H](C)CO)S(=O)(=O)c2ccc(-c3ccccc3)cc2O[C@@H]1CN(C)C(=O)Cc1ccccc1	none (no result: EBV LMP1 NFkB, Shn3 inh set2, MITF TRPM1 inh)
C[C@@H]1CN([C@H](C)CO)S(=O)(=O)c2ccc(C#Cc3ccncc3)cc2O[C@H]1CN(C)C(=O)Nc1ccc2c(c1)OCO2	PAX8 reporter 90.8 (no result: EBV LMP1 NFkB, Shn3 inh set2, MITF TRPM1 inh)
COC(=O)C[C@H]1CC[C@@H]2[C@H](COC[C@@H](O)CN2C(=O)Nc2cccc(F)c2)O1	none (no result: EBV LMP1 NFkB, Shn3 inh set2, MITF TRPM1 inh)
C=CCOC(=O)C1=C(C)N=C2SCCC(=O)N2C1c1cccs1 (configuration not stated)	Shn3 inh set2 92.3 (no result: PAX8 reporter, LGR2 antag, EWS-Fli inh)
COc1ccc(CNC(=O)C[C@H]2C=C[C@H](NC(=O)CN(C)C)[C@@H](CO)O2)cc1	none (no result: EBV LMP1 NFkB, Shn3 inh set2, MITF TRPM1 inh)
Cc1c(C)c2ccc(OCC(=O)Nc3nccs3)cc2oc1=O	LGR2 antag 55.5 (no result: EWS-Fli inh)
C[C@H](CO)N1C[C@H](C)[C@@H](CN(C)C(=O)c2cccc(F)c2)Oc2cc(C#CC3CCCC3)ccc2S1(=O)=O	none (no result: EBV LMP1 NFkB, PAX8 reporter, Shn3 inh set2, MITF TRPM1 inh)
Cc1cc2ccccn2c1C(=O)c1ccc([N+](=O)[O-])o1	PAX8 reporter 73
CCn1c2ccccc2c2cc(NC(=O)c3ccccc3-c3ccccc3C(=O)O)ccc21	EBV LMP1 NFkB 52
COc1cccc(NC(=O)N(C)C[C@H]2Oc3cc(C#Cc4ccncc4)ccc3S(=O)(=O)N([C@H](C)CO)C[C@H]2C)c1	PAX8 reporter 66.2 (no result: MITF TRPM1 inh)
COCC(=O)Nc1ccc2c(c1)C(=O)N(C)[C@H]1CC[C@H](CC(=O)OC)O[C@@H]1CO2	none (no result: EBV LMP1 NFkB, PAX8 reporter, Shn3 inh set2, MITF TRPM1 inh, EWS-Fli inh)
Cc1ccc(Sc2cnc3ccccc3n2)cc1	EBV LMP1 NFkB 56.0 (no result: PAX8 reporter, LGR2 antag, EWS-Fli inh)
NS(=O)(=O)c1ccc(CCNCc2cc(Cl)ccc2OCc2ccccc2)cc1	none
O=C(C[C@H]1CC[C@@H]2[C@H](COC[C@H](O)CN2Cc2cc(F)ccc2F)O1)NCc1ccc(Cl)cc1	none (no result: EBV LMP1 NFkB, Shn3 inh set2, MITF TRPM1 inh)
COc1ccc(C(=O)Nc2ccc(CN3C(=O)[C@]4(O[C@H](CC(=O)N5Cc6ccccc6C[C@H]5CO)[C@@H]([Si](C)(C)c5ccc(OC)cc5)[C@@H]4C)c4ccccc43)cc2)cc1	PAX8 reporter 92 (no result: EBV LMP1 NFkB, Shn3 inh set2, MITF TRPM1 inh, LGR2 antag)
COc1cc(/C=N\NC(=O)CNC(=O)C2COc3ccccc3O2)ccc1O (configuration not stated)	none (no result: EWS-Fli inh)
O=C(Nc1ccc(F)cc1)N1CC(=O)N2[C@H](C1)[C@H](c1ccc(C#Cc3ccc(F)cc3)cc1)[C@@H]2CO	PAX8 reporter 68 (no result: EBV LMP1 NFkB, Shn3 inh set2, MITF TRPM1 inh)
Cc1ccc(S(=O)(=O)Nc2ccc3c(c2)C(=O)N([C@@H](C)CO)C[C@@H](C)[C@@H](CN(C)Cc2ccc(C(F)(F)F)cc2)OCCCC[C@H](C)O3)cc1	PAX8 reporter 87 (no result: EBV LMP1 NFkB, Shn3 inh set2, MITF TRPM1 inh)
C[C@H](CO)N1C[C@H](C)[C@H](CN(C)S(=O)(=O)c2ccc(F)cc2)Oc2cc(C#Cc3ccc(F)cc3)ccc2S1(=O)=O	none (no result: EBV LMP1 NFkB, PAX8 reporter, Shn3 inh set2, MITF TRPM1 inh)
O=C(Nc1ccc2nc3n(c(=O)c2c1)CCCCC3)c1c(F)ccc([N+](=O)[O-])c1F	EBV LMP1 NFkB 80, PAX8 reporter 72, Shn3 inh set2 99, MITF TRPM1 inh 97 (no result: EWS-Fli inh)
O=C1C(Cl)=C(Nc2ccccc2)C(=O)c2ccccc21	EBV LMP1 NFkB 93, Shn3 inh set2 96, MITF TRPM1 inh 90 (no result: EWS-Fli inh)
Cn1c(Cl)cnc1C1CC(=O)c2cc(Cl)ccc2O1 (configuration not stated)	PAX8 reporter 72 (no result: LGR2 antag, EWS-Fli inh)
CN1/C(=C/C(=O)c2nc(S(C)(=O)=O)ncc2Cl)C(C)(C)c2ccccc21	EBV LMP1 NFkB 60, Shn3 inh set2 96, MITF TRPM1 inh 106 (no result: PAX8 reporter, LGR2 antag, EWS-Fli inh)
CC1=CC(=O)C(C(C)C)=C/C1=N/OS(=O)(=O)c1ccccc1	PAX8 reporter 94.3 (no result: LGR2 antag)
CN1/C(=C\C(=O)C[n+]2ccc3ccccc3c2)C(C)(C)c2ccccc21	PAX8 reporter 78, MITF TRPM1 inh inconclusive
COc1ccc2cc3c(N)nn(C(=O)c4ccc(F)cc4)c3nc2c1	none
CN(C)CCCN(C(=O)c1cc(-c2cccs2)nc2ccccc12)c1nc2ccc(F)cc2s1	MITF TRPM1 inh 87
CC(C)CC(N)c1csc(NC(=O)Nc2ccccc2Cc2ccccc2)n1 (configuration not stated)	none (no result: EBV LMP1 NFkB, MITF TRPM1 inh)
O=C(CC1CC1)N[C@H]1CC[C@@H](CCNS(=O)(=O)c2ccc(Cl)cc2)O[C@H]1CO	none (no result: EBV LMP1 NFkB, Shn3 inh set2, MITF TRPM1 inh)
CCCC#Cc1cnc2c(c1)C(=O)N([C@H](C)CO)C[C@H](C)[C@H](CN(C)C(=O)CN1CCOCC1)O2	none (no result: EBV LMP1 NFkB, PAX8 reporter, Shn3 inh set2, MITF TRPM1 inh)
Cn1c2ccc(F)cc2c2ncn(Cc3ccccn3)c(=O)c21	none (no result: LGR2 antag)
C[C@H](CO)N1C[C@H](C)[C@@H](CN(C)C(=O)Nc2cccc3ccccc23)OCCCC[C@H](C)Oc2ccc(NS(=O)(=O)c3ccc(F)cc3)cc2C1=O	none (no result: EBV LMP1 NFkB, Shn3 inh set2, MITF TRPM1 inh)
CNc1c(C(=O)O)ccc2c1C(=O)c1ccccc1C2=O	none
CCN(CC)CCCNC1=C(Cl)C(=O)c2ccccc2C1=O	PAX8 reporter 70, MITF TRPM1 inh 110, LGR2 antag 77, EWS-Fli inh 65
C[C@@H]1CCCCCCCCC(=O)OCCN[C@H](C)CCCCCCCCC(=O)OCCN[C@H](C)CCCCCCCCC(=O)OCCN1	MITF TRPM1 inh 64.1 (no result: PAX8 reporter, LGR2 antag, EWS-Fli inh)
O=C(NCc1ccc(F)cc1)[C@H]1[C@H](CO)[C@H]2Cn3c(cccc3=O)[C@@H]1N2Cc1ccncc1	none (no result: EBV LMP1 NFkB, Shn3 inh set2, MITF TRPM1 inh)

Screening data from PubChem.
